Source: PubChem BioAssay
ARNT-TACC3 inh: ARNT/TACC3 interaction disruption. AID 623870. AlphaScreen His-ARNT PAS-B/GST-TACC3 binding, luminescence; TACC3 fragment carries E629A point mutation. inhibition, % at 9.99 µM. 390,000 tested, 0.66% active;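 active = mean inhibition of replicates at least 50% and at least half of replicates each reaching 50%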;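 also: 0% = complete ARNT plus TACC3 wells and 100% = ARNT alone without TACC3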
CendR NRP1 mod: alters CendR peptide binding to human NRP-1. inhibition, % at 25 µM. 360,000 tested, 0.85% active. O14786. FAM-RPARPAR peptide binding to NRP-1, fluorescence polarization;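 active = inhibition or corrected inhibition above about 18%, plus a signal ratio from 0.5 to 1.5, limit read from the data, passing the limit was not always enough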
Target sequence (O14786 whole entry, looked up): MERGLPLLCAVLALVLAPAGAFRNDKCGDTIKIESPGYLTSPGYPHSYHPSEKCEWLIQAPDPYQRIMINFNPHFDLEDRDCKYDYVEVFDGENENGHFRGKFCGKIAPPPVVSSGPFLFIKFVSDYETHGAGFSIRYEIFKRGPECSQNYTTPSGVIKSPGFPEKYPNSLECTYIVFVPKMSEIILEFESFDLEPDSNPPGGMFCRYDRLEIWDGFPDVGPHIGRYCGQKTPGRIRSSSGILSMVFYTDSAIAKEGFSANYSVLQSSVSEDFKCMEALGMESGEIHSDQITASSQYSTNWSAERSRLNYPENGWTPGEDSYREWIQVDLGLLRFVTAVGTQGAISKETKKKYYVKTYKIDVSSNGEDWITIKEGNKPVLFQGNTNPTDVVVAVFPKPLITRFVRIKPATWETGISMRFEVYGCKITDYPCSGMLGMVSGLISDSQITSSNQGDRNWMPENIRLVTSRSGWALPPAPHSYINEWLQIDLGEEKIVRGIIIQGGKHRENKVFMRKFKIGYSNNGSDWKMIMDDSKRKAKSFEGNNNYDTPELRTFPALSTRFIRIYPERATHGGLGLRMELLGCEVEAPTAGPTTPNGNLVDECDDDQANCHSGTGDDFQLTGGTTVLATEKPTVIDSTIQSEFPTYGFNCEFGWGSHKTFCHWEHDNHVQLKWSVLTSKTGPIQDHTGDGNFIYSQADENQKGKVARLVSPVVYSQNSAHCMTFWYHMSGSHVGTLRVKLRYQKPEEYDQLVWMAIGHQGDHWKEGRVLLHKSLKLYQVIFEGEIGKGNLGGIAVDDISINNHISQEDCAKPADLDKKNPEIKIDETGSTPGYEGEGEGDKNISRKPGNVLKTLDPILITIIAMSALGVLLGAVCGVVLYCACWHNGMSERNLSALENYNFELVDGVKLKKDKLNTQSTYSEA
ERp5 block: inhibitors of human ERp5 | inhibition, % at 9.99 µM | ERp5 insulin aggregation, absorbance 650 nm, 90 min | 350,000 tested, 0.05% active | Q15084 | AID 651711;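 active = mean replicate inhibition above about 25%, with every replicate also reaching it, limit read from the data, passing the limit was not always enough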
ALR H2O2 inh: blocks human ALR sulfhydryl oxidase activity. P55789. purified ALR, DTT oxidation, H2O2 HRP-luminol luminescence. inhibition, % (test concentration not listed). 290,000 tested, 3.8% active;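 active = mean replicate inhibition above about 79%, with every replicate also reaching it, limit read from the data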
PglD DTNB: inhibitors of Campylobacter jejuni PglD acetyltransferase; purified PglD enzyme, DTNB colorimetric CoA detection; inhibition, % at 12.5 µM; 360,000 tested, 0.098% active; in the data active = inhibition above about 16%, passing the limit was not always enough
PDI turbidity: inhibitors of human protein disulfide isomerase; P07237; PDI insulin aggregation turbidity, A650, 90 min; inhibition, % at 10 µM; 350,000 tested, 0.052% active;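 active = mean inhibition across replicates of 30% or more, whatever share of single replicates reach that level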
The depositor's hits bear a star; / = no result given. Many of the other results were omitted from the sample, so hits are more common in it than they were.

SMILES	ARNT-TACC3 inh	CendR NRP1 mod	ERp5 block	ALR H2O2 inh	PglD DTNB	PDI turbidity
Cc1ccc(S(=O)C(c2ccccc2)c2ccccc2)cc1 (stereo unspecified)	-10	20*	0	/	5	5
COc1ccc(OCC(=O)NCc2cccnc2)cc1	/	2	/	-6	5	3
CCn1c(/C=C/c2ccc(O)c(O)c2)nc2ccccc2c1=O	18	-38	0	100*	5	21
CN(C)C(=O)C[C@@H]1C[C@@H]2c3cc(NC(=O)Nc4ccccc4F)ccc3O[C@@H]2[C@H](CO)O1	-9	/	-2	/	-5	/
Cc1ccsc1C=Nc1ccc(O)cc1	2	0	/	96*	-1	11
Cc1cccc(N2CCN(C(=O)CC(NC(=O)c3ccccc3Cl)c3ccccc3)CC2)c1C (stereo unspecified)	/	0	8	-4	4	18
CN(C)c1ccc(C(=O)Nc2nnc(C3=COCCO3)o2)cc1	15	6	-5	0	4	-2
O=C(Cn1cnc([N+](=O)[O-])n1)N/N=C/c1ccc(O)cc1O	63*	17	-7	72	/	8
COc1ccc(C(=O)CSc2nnc(-c3ccco3)c(-c3ccco3)n2)cc1	6	-16	-2	/	/	7
COc1ccc2c3c([nH]c2c1)[C@H](CO)N(C(=O)C1CCCC1)CC31CN(Cc2nccs2)C1	/	/	9	/	/	/
COc1ccc(OCC(=O)NNC(=O)c2ccccn2)cc1	67*	-3	/	1	/	13
Cc1ccc(S(=O)(=O)N(C)C[C@H]2Oc3ccc(NS(C)(=O)=O)cc3C(=O)N([C@H](C)CO)C[C@@H]2C)cc1	-1	/	-8	/	-2	/
N/C(=N\OC(=O)c1ccc(Cl)cc1)c1ccccn1	0	20*	7	-2	-9	1
CN1C(=O)c2cc(NC(=O)NC3CCCC3)ccc2OC[C@@H]2O[C@H](CC(=O)NCC3CC3)CC[C@@H]21	-5	/	4	/	3	/
CC1(C)OC(c2ccccc2)=C/C(=C/C=N/NC(=O)c2ccncc2)O1	31	-10	-3	98*	/	-2
CCN(CC)c1ccc(NC(=O)Cn2cc3c(n2)CCC(C)C3)c(C)c1 (stereo unspecified)	49*	-7	-1	99*	-2	/
O=C(C[C@@H]1C=C[C@H](NS(=O)(=O)c2ccc(F)cc2)[C@@H](CO)O1)NC1CCC1	-9	/	-1	/	-4	/
Cc1cc(=O)[nH]c(SCC(=O)Nc2nnc(SCc3ccccc3)s2)n1	29	-3	-3	-12	/	0
Cc1ccc(-c2csc(NC(=O)CSc3nc4ccccc4c(=O)n3CCCN(C)C)n2)cc1	-18	-6	-1	99*	/	-74
O=C(O)c1cc(O)ccc1NC(=O)C(c1ccccc1)c1ccccc1	-8	-11	3	95*	1	4
CCCNC(=O)C[C@@H]1C[C@@H]2c3cc(NC(=O)C4CCOCC4)ccc3O[C@@H]2[C@@H](CO)O1	-10	/	-1	/	0	/
Cc1cccc(OCCCC(=O)Nc2ccc(N(C)C)cc2)c1	1	-19	1	92*	/	1
CCCC#Cc1ccc2c(c1)O[C@@H](CN(C)C(=O)c1cnccn1)[C@@H](C)CN([C@@H](C)CO)S2(=O)=O	10	/	-6	/	-3	/
O=C(NCCNC(=O)c1ccccn1)c1ccccc1	-6	0	1	95*	6	0
CC(Oc1ccccc1)C(=O)NC1=NCCS1 (stereo unspecified)	7	33*	3	-2	/	6
SMILES	ARNT-TACC3 inh	CendR NRP1 mod	ERp5 block	ALR H2O2 inh	PglD DTNB	PDI turbidity
NC(=O)c1oc2ccccc2c1NC(=O)c1nc2ccccc2s1	-28	24*	/	1	-1	-7
Cc1ccccc1NS(=O)(=O)c1cccc2nonc12	-2	-5	11	96*	-1	-9
C[C@H]1CN([C@@H](C)CO)C(=O)c2cccc(NS(=O)(=O)c3cccs3)c2O[C@H]1CN(C)S(=O)(=O)c1ccc(F)cc1	-11	/	0	/	3	/
C[C@@H]1CN([C@@H](C)CO)S(=O)(=O)c2ccc(-c3cccc(C(=O)N(C)C)c3)cc2O[C@H]1CN(C)Cc1ccc2c(c1)OCO2	11	/	-1	/	1	/
CC(=O)Nc1ccc(NC(=O)CSc2ncc(C(=O)Nc3ccc(F)cc3)c(=O)n2C)cc1	1	-33	7	99*	0	2
Cc1ccc(OC(C)C(=O)Nc2ccccc2C(=O)N2CCN(C)CC2)cc1 (stereo unspecified)	-3	20*	0	-4	7	-4
Cc1ccc(NC(=O)C2CCCN2C(=O)NC2CCCCC2)cc1C (stereo unspecified)	2	28*	4	/	/	0
Cc1ccc(S(=O)(=O)n2nc(OC(=O)c3ccco3)cc2N)cc1	-4	1	/	98*	/	-2
C[C@H](CO)N1C[C@H](C)[C@H](CN(C)C(=O)c2ccncc2)OCCCC[C@H](C)Oc2ccc(NC(=O)Cc3ccccc3)cc2C1=O	2	/	0	/	2	/
COc1ccc(N2C(=O)C3C4C=CC(C5CC45)C3C2=O)c([N+](=O)[O-])c1 (stereo unspecified)	-2	33*	/	-12	7	-4
Cc1ccc2c(=O)cc(C(=O)NC3CCS(=O)(=O)C3)oc2c1C (stereo unspecified)	6	1	3	98*	-1	-11
CN(C)C(=O)C[C@H]1C=C[C@H](NS(=O)(=O)c2ccccc2)[C@H](CO)O1	/	/	-6	/	-2	/
CSc1ccc2[nH]c(=O)cc(C)c2c1	0	-10	/	100*	1	-3
CCN(CC)S(=O)(=O)c1ccc(C(=O)N2CCN=C2SCc2cccnc2)cc1	-1	-12	/	99*	-2	-10
Cc1ccc(-c2nc3cnccn3c2Nc2ccc3c(c2)OCCO3)o1	-3	11	/	99*	4	-3
CC(C)(C)Nc1nc(Cl)nc(N(C#N)CN2C(=O)c3ccccc3S2(=O)=O)n1	/	-2	2	92*	/	-4
CCOC(=O)c1nn(-c2ccc3c(c2)OCCO3)cc1O	-1	2	2	7	4	-5
CC(Oc1ccccc1)C(=O)NNC(=O)c1ccccn1 (stereo unspecified)	51*	4	-2	-12	5	5
Cn1c(N)c(C(=O)Nc2ccc3ccccc3c2)sc1=S	6	-34	/	-4	-5	-5
CN(C)c1ccc(CN(C(=O)c2cc3ccccc3oc2=O)C2CCS(=O)(=O)C2)cc1 (stereo unspecified)	0	-7	8	89*	-14	8
CCCCC(=O)NNC(=S)NC(=O)c1cccc([N+](=O)[O-])c1	16	-1	/	98*	1	2
Nc1cccc(-c2nc3ccc(C(=O)c4ccccc4)cc3[nH]2)c1	15	-6	-1	-12	4	-3
